From PubChem
Pf growth 48h: Primary qHTS for delayed death inhibitors of the malarial parasite plastid, 48 hour incubation | P. falciparum luciferase growth in erythrocytes, 48 h | Potency, µM (highest dose often 28.7 µM), for inactives: at the top dose activity change, negative = inhibition, actives largely listed as inhibitors | 310,000 tested, 5.9% active; note: potency is the fitted concentration of half-maximal effect; % is set by controls: 0 for no effect and ±100 for the full control effect
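Luciferase-expressing parasites in RBCs, 2% Hct / 0.1% parasitemia final; RPMI 1640 + 0.5% Albumax; 37 C, 5% CO2, one generation; luminescence read-out, lower signal = inhibition.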
Shiga inhibitor: A qHTS for Small Molecule Inhibitors of Shiga Toxin. Vero cells, Shiga toxin protein synthesis inhibition reporter. inhibition, % at 38.7 µM. 290,000 tested, 9.2% active; in the data active = inhibition mostly above about 28%, no sharp cut-off; inactive = mostly below about 43%; note: 0% is about no effect
Pf growth 96h: Primary qHTS for delayed death inhibitors of the malarial parasite plastid, 96 hour incubation. AID 504834, 2011. 320,000 tested, 6.9% active. P. falciparum luciferase reporter growth, 96 h. Potency, µM (titrated, usually from 28.7 µM), without a hit: top-dose activity change, negative = inhibition, actives largely listed as inhibitors; note: potency is the fitted concentration of half-maximal effect; % is set by controls: 0 for no effect and ±100 for the full control effect
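Erythrocytes infected with luciferase-expressing P. falciparum were dispensed at 2% hematocrit and 0.05% parasitemia (final), then incubated with compounds 96 hours at 37 C in 5% CO2. Luminescence after detection reagent addition reported growth.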
CHX counter: Cycloheximide Counterscreen for Small Molecule Inhibitors of Shiga Toxin. AID 2314, 2010. 300,000 tested, 12% active. max response, %. cell reporter, cycloheximide protein synthesis inhibition counterscreen; in the data active = max response mostly above about 13%, no sharp cut-off; inactive = mostly below about 14%; note: read at 38.3 µM for the half of the compounds with a filed dose; 0% is about no effect
The depositor's hits bear a star; ? = inconclusive; . = not tested or not shown; [ ] = dose if it differs, or a comment. An excerpt weighted towards active compounds, which were near 21% of everything screened. Unless noted, calls come from the whole dose curve; as a rule, active = well fitted inhibition curve with a large enough effect; inconclusive = small, poorly fitted or top-dose-only effect, or another doubt; inactive = no such curve, though single readings can be large or run the other way.

SMILES	Pf growth 48h	Shiga inhibitor	Pf growth 96h	CHX counter
Cc1ccc(-c2nn3c(-c4ccco4)nnc3c3ccccc23)cc1S(=O)(=O)NCC1CCCO1 (stereo not given)	?	9.0	-24.4%	-2.7
O=C(C1CCCC1)N1CCC(CC2CC(c3ccc(Cl)cc3)=NO2)(C(=O)NCC2CCCCC2)CC1 (stereo not given)	?	-8.5	1.04µM*	2.8
Nc1nc2c(-c3ccc(Br)cc3)nnn2c2ccccc12	239.7%	96.4*	251.7%	49.0*
C/C(=N/NC(=O)CSCc1ccc(Cl)cc1)c1cccc(NC(=O)c2ccccc2)c1	.	1.1	28.3%	8.4
O=C1C2CC=CCC2C(=O)N1c1ccc(N2CCN(c3ccccn3)CC2)c([N+](=O)[O-])c1 (stereo not given)	11.2%	-8.3	?	14.4
CCNC(=O)Cn1c(=O)c2c(ncn2Cc2ccccc2)n(Cc2ccccc2)c1=O	?	-12.0	1.04µM*	-3.8
COc1ccc(Cl)cc1C(=O)Nn1cnnc1	-3.2%	-13.1	?	1.4
NS(=O)(=O)c1ccc(N=Nc2ccc(O)c3ncccc23)cc1	2.62µM*	-8.5	?	4.7
CC[C@H]1OC(=O)[C@H](C)[C@@H](O[C@H]2C[C@@](C)(OC)[C@@H](O)[C@H](C)O2)[C@H](C)[C@@H](O[C@@H]2O[C@H](C)C[C@H](N(C)C)[C@H]2O)[C@](C)(OC)C[C@@H](C)C(=O)[C@H](C)[C@@H](O)[C@]1(C)O	.	-7.4	.	-2.3
Cc1ccc(C)c(NC(=O)C2CCCN2C(=O)NC2CCCCC2)c1 (stereo not given)	-14.3%	-4.4	37.0%	-1.7
CCc1nc(SCC(=O)Nc2ccc(OC)cc2[N+](=O)[O-])n[nH]1	110.5%	-6.4	56.7%	-3.0
Cc1ccccc1NC(=O)CCC(=O)N/N=C/c1cccnc1	?	-2.4	?	-3.6
CC(=O)CCC(=O)N1CCCC(N2CCN(c3cccc(Cl)c3)CC2)C1 (stereo not given)	-19.0%	2.0	1.8%	7.9
O=C(O)CCn1c(SCCOc2ccccc2F)nc2ccccc21	?	5.2	10.4µM*	18.0*
COc1ccccc1CNC(=O)[C@@H]1CCCN1S(=O)(=O)c1ccc(C)cc1	-15.5%	-6.4	?	-3.2
CCc1ccc(N2CSC3=C(C#N)C(c4cccs4)CC(=O)N3C2)cc1 (stereo not given)	25.7%	35.3	.	14.8*
O=C(Nc1ccccc1C(=O)N1CCCCCC1)c1cccc(S(=O)(=O)N2CCOCC2)c1	11.7µM*	-0.6	?	-1.1
CN(C)c1ccc(/C=N/NC(=O)c2cnc3ccccc3c2)cc1	?	4.1	?	-0.1
COc1ccc2cc(C(=O)NCc3ccco3)c(=Nc3ccc(C(=O)O)cc3)oc2c1	10.4µM*	112.1*	?	54.9*
O=c1c2ccccc2nnn1Cc1nnc(-c2ccccc2Br)o1	31.8%	127.8*	98.1%	44.3*
CC(OC(=O)c1nsc(Cl)c1Cl)C(=O)NCCc1ccccc1 (stereo not given)	25.7%	-14.8	25.2%	-7.1
CCOC(=O)c1sc(N)c(C#N)c1CSc1nnc(C2CCCCC2)n1N	.	-14.3	10.4µM*	-7.8
COC(=O)/C=C1/S/C(=N/N=C/c2ccco2)NC1=O	?	-15.0	?	-1.8
CC(C)C[C@@H](CO)N(Cc1ccccc1)S(=O)(=O)N(Cc1ccccc1)[C@@H](CO)CC(C)C	7.38µM*	.	2.62µM*	.
O=C(NC(=S)NC1CCCCC1)c1ccccc1[N+](=O)[O-]	?	11.2	-22.0%	16.8
SMILES	Pf growth 48h	Shiga inhibitor	Pf growth 96h	CHX counter
Cc1ccc(NC(=O)[C@H](NC(=O)[C@@H]2Cc3ccccc3CN2)c2ccccc2)cc1C	-6.8%	19.7	?	17.4*
COc1ccc2c(c1)c(C(C)=O)c(C)n2CCc1ccccc1	-6.5%	-4.5	-7.8%	-6.0
CCOC(=O)c1n[nH]c2ccccc12	8.7%	-29.2	?	-2.0
N#C/C(=C\c1cccs1)C(=O)NCc1ccccc1	27.0%	26.6	4.7%	12.6
COc1cc(C(=O)N2CCCN(c3nc4cc(C)ccc4cc3C#N)CC2)cc(OC)c1OC	8.28µM*	-7.6	.	10.1
CC(=O)c1cccc(NC(=O)Nc2csc3c2CCCC3)c1	-2.6%	16.1	?	11.3
CCOc1ccc(N(CC(=O)Nc2ccc(C)c(Cl)c2)S(C)(=O)=O)cc1	75.7%	19.4	-16.3%	24.5*
CCOc1ccccc1C(=O)OCC(=O)NCC1CCCCC1	4.5%	.	6.4%	.
CCN(CC)CCSc1nc2ccccc2n1Cc1ccccc1	?	-8.2	-11.9%	-4.8
O=C(Nc1nnc(CCN2CCCCC2)s1)c1ccccc1	84.9%	39.8	-13.0%	32.8*
O=C(/C=C/c1cccs1)N1CCN(c2ccccc2)CC1	-8.3%	-11.0	?	0.3
CCCCCCOC(=O)Cc1c(C)nc(-c2ccccc2)[nH]c1=O	2.33µM*	-7.2	?	-4.9
Oc1ccc(C(O)CNCCCCCCNCC(O)c2ccc(O)c(O)c2)cc1O (stereo not given)	7.57µM*	.	12µM*	.
O=C(C1=C[C@@H](c2ccccc2)C[C@@H](OCc2ccc(CO)cc2)O1)N1CCN(Cc2ccc3c(c2)OCO3)CC1	?	-3.3	?	-0.9
Nc1ccc2oc3ccc(N)cc3c(=O)c2c1	.	39.1	139.5%	37.8*
Cc1ccccc1OCCCCc1c(C)n[nH]c1C	-15.2%	-11.7	48.8%	2.1
CC(=O)c1csc(COc2ccccc2)n1	65.8%	35.2	85.8%	16.6*
C/C(=N\NC(=O)c1ccc(Br)cc1)c1cccnc1	63.2%	44.8	?	21.9*
CCOC(=O)C(Cc1ccccc1)C(=O)Nc1ccc(NC(=O)C(Cc2ccccc2)C(=O)OCC)cc1 (stereo not given)	9.6%	5.2	105.1%	6.2
COc1cccc(-c2nc(SCC(=O)Nc3nc(-c4ccccc4)c(C)s3)[nH]c(=O)c2C#N)c1	-1.2%	6.8	?	-3.2
CC(C)c1cc(C(=O)NNC(=S)NCc2ccco2)c(O)c(C(C)C)c1	13.2%	-5.7	?	2.8
CCOC(=O)c1ccc(NC(=O)CSc2nc(N3CCOCC3)nc(N3CCOCC3)n2)cc1	-25.0%	-11.5	-10.5%	-0.7
CCn1cnc2cc(NCc3cccc(OC)c3O)ccc21	63.2%	111.7*	18.9%	43.7*
Cc1ccc(NC(=O)CN(C)S(=O)(=O)c2cnc[nH]2)c(C)c1	51.5%	2.8	?	14.7
COc1ccc(-c2cc3ccc(O)cc3oc2=O)cc1OC	54.4%	68.1*	36.3%	31.8*
SMILES	Pf growth 48h	Shiga inhibitor	Pf growth 96h	CHX counter
Cc1noc(-c2ccc(Cl)cc2)c1C(=O)O/N=C(\N)c1ccc(C(C)(C)C)cc1	?	15.1	?	-3.3
Nc1nc(Nc2ccccc2)nc2ccccc12	3.29µM*	56.2	?	28.2
CC[N+](CC)(CC)CCOc1ccc(/C=C/c2ccccc2)cc1	0.294µM*	.	0.738µM*	.
O=[N+]([O-])c1ccc2c(c1)S(=O)(=O)C=C2	.	-14.9	.	-9.0
CC(C)(C)C(=O)N1CCN(c2ccc(Cl)cc2[N+](=O)[O-])CC1	24.3%	32.7*	36.3%	25.0*
O=C1CCCc2c1cc(C(=O)Nc1ccc(Br)cn1)c(=O)n2-c1ccccc1	4.15µM*	-2.8	39.1%	0.7
COC(=O)c1ccccc1NC(=O)CN(c1ccc(OC)cc1)S(C)(=O)=O	-2.2%	4.0	?	5.0
